# Reference: PubChem BioAssay (NCATS)
# Several values for one entry are separate records, joined by “and”; a condition that tells them apart may be missing. Identical values can stand only once. Results filed as inconclusive are left out. Where a call stands in place of a potency, no number is given. Activity calls are given as the source filed them. Unless noted, calls follow the shape of the dose curve; as a rule, active = well fitted curve in the direction sought with a large enough effect; inconclusive = small, poorly fitted or top-dose-only effect, or another doubt; inactive = no such curve, though single readings can be large; an effect the other way counts as inactive or inconclusive.
# Columns and labels:
# [1] = A High-Content qHTS Against Drug Library for the Identification of Small Molecules that Inhibit DYT1 Early Onset Primary Dystonia-Associated Cell Pathology (AID 1645839; calls by dose curve; also: potency is read from the fitted curve at half-maximal effect)
# Summary of the method: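 Readout: %pathology, the punctate EGFP-TorsinA distribution from imaging, as the primary channel and cell count as the toxicity counterscreen. HEK293 Flp-In cells expressing delE TorsinA were induced with tetracycline and treated with compound for 48 h.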
# [2] = molecular target: Cytochrome P450 2C9 (Homo sapiens) (UniProt P11712); experiment: Cytochrome P450 family 2 subfamily C member 9 (CYP2C9) small molecule antagonists: luciferase biochemical (cell-free) qHTS assay (AID 1645842; active = well fitted curve in the direction sought with a large enough effect in the repeat runs; an effect the other way counts as inactive or inconclusive; also: nearly all actives have a fitted effect of over 55% in size; also: potency is read from the fitted curve at half-maximal effect)
# Chain of Cytochrome P450 2C9 (Homo sapiens) (P11712 whole entry, looked up): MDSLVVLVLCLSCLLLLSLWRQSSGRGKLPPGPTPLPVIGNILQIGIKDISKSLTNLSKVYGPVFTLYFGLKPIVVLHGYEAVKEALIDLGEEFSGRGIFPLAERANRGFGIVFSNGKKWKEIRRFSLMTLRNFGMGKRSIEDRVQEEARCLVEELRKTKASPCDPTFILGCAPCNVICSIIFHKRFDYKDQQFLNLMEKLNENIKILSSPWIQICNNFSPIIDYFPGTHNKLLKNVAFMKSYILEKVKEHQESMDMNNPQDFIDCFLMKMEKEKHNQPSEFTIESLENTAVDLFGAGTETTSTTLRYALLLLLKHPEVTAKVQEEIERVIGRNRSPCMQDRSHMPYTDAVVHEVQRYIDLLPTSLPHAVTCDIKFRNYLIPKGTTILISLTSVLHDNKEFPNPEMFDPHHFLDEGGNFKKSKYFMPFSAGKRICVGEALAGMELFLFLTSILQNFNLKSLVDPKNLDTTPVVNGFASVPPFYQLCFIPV
# Summary of the method: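 Luminescence, after 20 min with luciferin detection reagent, reflected CYP2C9 turnover during a 1 h NADPH-driven reaction at 37C. Enzyme-substrate mix contained 0.4% bovine serum albumin and was preincubated with compound 10 min at room temperature.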
# [3] = Primary qHTS for inhibitors of nuclear receptor binding SET domain protein 2 (NSD2) in an isogenic RCH-ACV NSD2 p.E1099K mutant (9B) (AID 1645876); also: nearly all actives have a fitted effect of over 70% in size; also: potency is read from the fitted curve at half-maximal effect
# [4] = Primary qHTS for inhibitors of nuclear receptor binding SET domain protein 2 (NSD2) in an RCH-ACV wild type WT cells (2C) (AID 1645877); also: nearly all actives have a fitted effect of over 70% in size; also: potency is read from the fitted curve at half-maximal effect
# [5] = molecular target: Cytochrome P450 2D6 (Homo sapiens) (UniProt P10635); experiment: Cytochrome P450 family 2 subfamily D member 6 (CYP2D6) small molecule antagonists: luciferase biochemical (cell-free) qHTS assay (AID 1645840; active = well fitted curve in the direction sought with a large enough effect in the repeat runs; an effect the other way counts as inactive or inconclusive; also: nearly all actives have a fitted effect of over 55% in size; also: potency is read from the fitted curve at half-maximal effect)
# Chain of Cytochrome P450 2D6 (Homo sapiens) (P10635 whole entry, looked up): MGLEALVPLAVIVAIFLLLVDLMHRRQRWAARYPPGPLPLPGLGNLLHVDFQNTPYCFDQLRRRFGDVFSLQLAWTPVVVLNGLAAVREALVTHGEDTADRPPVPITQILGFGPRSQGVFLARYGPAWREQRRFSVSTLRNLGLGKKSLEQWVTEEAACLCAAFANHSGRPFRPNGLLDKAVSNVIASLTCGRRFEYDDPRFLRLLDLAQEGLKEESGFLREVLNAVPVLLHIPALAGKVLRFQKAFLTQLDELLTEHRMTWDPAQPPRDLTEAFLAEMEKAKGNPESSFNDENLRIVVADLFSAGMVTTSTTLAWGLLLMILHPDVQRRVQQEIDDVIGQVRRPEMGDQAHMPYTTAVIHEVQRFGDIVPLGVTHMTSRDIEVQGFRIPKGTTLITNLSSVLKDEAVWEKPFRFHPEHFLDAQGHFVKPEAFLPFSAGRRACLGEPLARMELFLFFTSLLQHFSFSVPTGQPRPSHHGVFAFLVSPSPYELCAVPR
# Summary of the method: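 P450-Glo luminescent screen: recombinant CYP2D6 enzyme–proluciferin substrate mix preincubated with compound 10 min at room temperature, then NADPH regeneration added for 1 h at room temperature. Detection reagent added for 20 min; luciferin light read as relative luminescence units.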
# [6] = molecular target: Cytochrome P450 3A4 (Homo sapiens) (UniProt P08684); experiment: Cytochrome P450 family 3 subfamily A member 4 (CYP3A4) small molecule antagonists: luciferase qHTS assay (AID 1645841; active = well fitted curve in the direction sought with a large enough effect in the repeat runs; an effect the other way counts as inactive or inconclusive; also: nearly all actives have a fitted effect of over 45% in size)
# Chain of Cytochrome P450 3A4 (Homo sapiens) (P08684 whole entry, looked up): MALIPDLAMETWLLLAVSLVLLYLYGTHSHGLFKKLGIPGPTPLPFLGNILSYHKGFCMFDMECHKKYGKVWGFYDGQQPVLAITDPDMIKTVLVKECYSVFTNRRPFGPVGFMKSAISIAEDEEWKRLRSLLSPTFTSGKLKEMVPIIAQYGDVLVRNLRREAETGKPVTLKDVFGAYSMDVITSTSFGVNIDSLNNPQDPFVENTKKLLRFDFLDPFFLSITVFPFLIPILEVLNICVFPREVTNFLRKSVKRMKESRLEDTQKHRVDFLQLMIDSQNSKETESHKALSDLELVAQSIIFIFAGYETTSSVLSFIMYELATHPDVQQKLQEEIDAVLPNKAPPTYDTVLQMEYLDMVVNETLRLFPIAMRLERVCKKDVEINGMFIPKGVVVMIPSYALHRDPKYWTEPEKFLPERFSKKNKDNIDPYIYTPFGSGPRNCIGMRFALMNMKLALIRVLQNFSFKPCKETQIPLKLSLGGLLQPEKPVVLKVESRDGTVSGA
# Summary of the method: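 P450-Glo CYP3A4 enzyme with proluciferin substrate was preincubated with DMSO-dissolved compounds for 10 min at room temperature. NADPH regeneration solution started a 1 h reaction. Detection reagent stopped it, and luminescence was read after 20 min.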
# [7] = molecular target: N-terminal Xaa-Pro-Lys N-methyltransferase 1 (Homo sapiens) (UniProt Q9BV86); experiment: Confirmatory qHTS for Inhibitors of N-terminal methyltransferase 1 (NTMT1): MTaseGlo Assay (AID 1645874);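 also: luminescence from SAH made as NTMT1 methylates SPKRIA peptide using SAM; series mostly up to about 100 µM; nearly all actives have a fitted effect of over 65% in size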
# Chain of N-terminal Xaa-Pro-Lys N-methyltransferase 1 (Homo sapiens) (Q9BV86 whole entry, looked up): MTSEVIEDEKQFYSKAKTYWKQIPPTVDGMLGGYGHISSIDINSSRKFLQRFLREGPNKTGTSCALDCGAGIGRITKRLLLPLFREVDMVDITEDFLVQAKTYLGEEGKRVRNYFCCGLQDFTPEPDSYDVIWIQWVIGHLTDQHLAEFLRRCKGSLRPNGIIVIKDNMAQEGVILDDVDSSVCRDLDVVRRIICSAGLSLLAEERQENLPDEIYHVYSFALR
# Summary of the method: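 qHTS format: NTMT1 125 nM, SAM 100 uM, peptide SPKRIA 1 uM final; 15 min compound preincubation, 30 min reaction at room temperature. MTase-Glo luminescence.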
# [8] = NCATS anti-infectives library activity on HEK293 viability as a counter-qHTS vs the C. elegans viability qHTS (AID 1745854);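 also: HEK293 cells exposed to compounds for 24 hr before the viability read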
# Summary of the method: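 Cytotoxicity in human HEK293 cells is measured by ATP-dependent CellTiter-Glo luminescence following a 24 hr incubation with titrated library compounds at 37C. Top final concentration is 41.7 uM.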
structure (smiles),measurement,setting,value
COc1cc(OC)cc(OC)c1,Potency,[1],inactive
same,Potency,[2],inactive
same,Potency,[3],inactive
same,Potency,[4],inactive
C[C@@H]1C[C@H]2[C@@H]3C[C@H](F)C4=CC(=O)C(Cl)=C[C@]4(C)[C@@]3(F)[C@@H](O)C[C@]2(C)[C@@]1(O)C(=O)CO,Potency,[1],inactive
same,Potency,[2],inactive
CC1=C(C(=O)O)N2C(=O)[C@@H](NC(=O)[C@H](N)c3ccc(O)cc3)[C@H]2SC1,Potency,[1],inactive
same,Potency,[5],inactive
same,Potency,[3],inactive
same,Potency,[4],inactive
CC1(C)O[C@@H]2C[C@H]3[C@@H]4C[C@H](F)C5=CC(=O)C=C[C@]5(C)[C@H]4[C@@H](O)C[C@]3(C)[C@]2(C(=O)CO)O1,Potency,[1],inactive
same,Potency,[5],inactive
same,Potency,[3],inactive
same,Potency,[4],0.0166 µM (active)
COC(=O)[C@@H]1CC2=CC(=O)CC[C@]2(C)[C@@]23O[C@@H]2C[C@@]2(C)[C@@H](CC[C@@]24CCC(=O)O4)[C@H]13,Potency,[1],inactive
same,Potency,[2],inactive
same,Potency,[3],inactive
same,Potency,[4],inactive
NC(=O)C(=O)N/N=C/c1ccc([N+](=O)[O-])o1,Potency,[1],inactive
same,Potency,[2],inactive
CN(C/C=C/c1ccccc1)Cc1cccc2ccccc12,Potency,[1],inactive
same,outcome,[6],inactive
CCOC(=O)/C=C(C)/C=C/C=C(C)/C=C/c1c(C)cc(OC)c(C)c1C,Potency,[1],inactive
same,Potency,[2],7.76 µM (active)
CN(C)CCOc1ccccc1Cc1ccccc1,Potency,[1],inactive
same,Potency,[2],inactive
same,Potency,[3],inactive
same,Potency,[4],inactive
CC(=O)Nc1c(I)cc(I)c(C(=O)O)c1I,Potency,[1],inactive
same,Potency,[2],inactive
same,Potency,[3],inactive
same,Potency,[4],inactive
NC(=O)CC[C@@H]1NC(=O)[C@H](Cc2ccccc2)NC(=O)[C@H](Cc2ccc(O)cc2)NC(=O)CCSSC[C@@H](C(=O)N2CCC[C@H]2C(=O)N[C@@H](CCCN=C(N)N)C(=O)NCC(N)=O)NC(=O)[C@H](CC(N)=O)NC1=O,Potency,[1],inactive
same,Potency,[2],inactive
same,Potency,[3],inactive
same,Potency,[4],inactive
CN(C)C(=S)SC(=S)N(C)C,Potency,[1],inactive
same,Potency,[5],inactive
same,Potency,[3],2.11 µM (active)
same,Potency,[4],2.99 µM (active)
CCN(CCCCOC(=O)c1ccc(OC)c(OC)c1)C(C)Cc1ccc(OC)cc1 (stereo not drawn),Potency,[1],inactive
same,Potency,[2],inactive
CC(=O)OCC(=O)NCCCOc1cccc(CN2CCCCC2)c1,Potency,[1],inactive
same,Potency,[2],inactive
same,Potency,[3],inactive
same,Potency,[4],inactive
O=C(N/N=C/c1ccccc1O)c1ccncc1,Potency,[1],inactive
same,Potency,[2],4.36 µM (active)
same,Potency,[3],6.68 µM (active)
same,Potency,[4],23.7 µM (active)
C/C=C/c1ccc(OC)cc1,Potency,[1],inactive
same,Potency,[5],inactive
same,Potency,[3],inactive
same,Potency,[4],inactive
CCOC(=O)OC(C)OC1=C(C(=O)Nc2ccccn2)N(C)S(=O)(=O)c2ccccc21 (stereo not drawn),Potency,[1],inactive
same,Potency,[5],inactive
same,Potency,[3],inactive
same,Potency,[4],inactive
CO/N=C1\CN(c2nc3c(cc2F)c(=O)c(C(=O)O)cn3C2CC2)CC1CN (stereo not drawn),Potency,[1],inactive
same,Potency,[2],inactive
C[C@H](O)C(=O)Nc1c(I)c(C(=O)NC(CO)CO)c(I)c(C(=O)NC(CO)CO)c1I,Potency,[1],inactive
same,Potency,[2],inactive
same,Potency,[3],inactive
same,Potency,[4],inactive
CC1(C)O[C@@H]2C[C@H]3[C@@H]4CCC5=CC(=O)CC[C@]5(C)[C@@]4(F)[C@@H](O)C[C@]3(C)[C@]2(C(=O)CCl)O1,Potency,[1],inactive
same,Potency,[2],8.71 µM (active)
same,Potency,[3],inactive
same,Potency,[4],inactive
CCOC(=O)COc1ccc2c(C)c(CCN(CC)CC)c(=O)oc2c1Cl,Potency,[1],inactive
same,outcome,[6],inactive
same,Potency,[2],inactive
same,Potency,[3],inactive
same,Potency,[4],inactive
CC(=O)OCC(=O)[C@@]1(O)[C@H](C)C[C@H]2[C@@H]3CCC4=CC(=O)C=C[C@]4(C)[C@@]3(F)[C@@H](O)C[C@@]21C,Potency,[1],inactive
same,Potency,[5],inactive
same,Potency,[4],3.3 nM (active) and 12.9 nM (active)
Oc1c(Cl)cc(Cl)cc1Sc1cc(Cl)cc(Cl)c1O,Potency,[5],12 µM (active)
same,Potency,[2],6.01 µM (active)
CC(C)N=C(N)/N=C(\N)Nc1ccc(Cl)cc1,Potency,[5],3.09 µM (active)
same,Potency,[2],inactive
CC(Cc1ccccc1)(NC(=O)CN)c1ccccc1 (stereo not drawn),Potency,[1],inactive
same,Potency,[3],inactive
same,Potency,[4],inactive
CCN(CCCc1ccccc1)CCCc1ccccc1,Potency,[5],1.23 µM (active)
same,Potency,[2],inactive
Oc1c(I)cc(Cl)c2cccnc12,Potency,[1],5.62 µM (active)
same,Potency,[4],8.41 µM (active)
CCCOC(C(=O)OC1CCN(C)CC1)(c1ccccc1)c1ccccc1,Potency,[5],3.47 µM (active)
same,Potency,[2],inactive
O=C(CCN1CCC(c2ccccc2)C1)c1ccc2c(c1)OCCO2 (stereo not drawn),Potency,[5],0.977 µM (active)
same,outcome,[6],inactive
same,Potency,[2],inactive
same,Potency,[3],2.37 µM (active)
same,Potency,[4],2.99 µM (active)
CCCCCCCCCCOCC(O)CN (stereo not drawn),Potency,[5],4.83 µM (active)
same,Potency,[2],10.8 µM (active)
C[C@]12CC[C@@H]3c4ccc(O)cc4CC[C@H]3[C@@H]1C[C@@H](O)[C@@H]2O,Potency,[5],inactive
same,Potency,[2],inactive
same,Potency,[7],inactive
same,Potency,[3],inactive
CCCC(=O)Nc1ccc(OCC(O)CNC(C)C)c(C(C)=O)c1 (stereo not drawn),Potency,[5],inactive
CC(C)(C)NC(=O)[C@@H]1CN(Cc2cccnc2)CCN1C[C@@H](O)C[C@@H](Cc1ccccc1)C(=O)N[C@H]1c2ccccc2C[C@H]1O,Potency,[1],inactive
same,Potency,[2],inactive
same,Potency,[3],inactive
same,Potency,[4],inactive
same,Potency,[8],inactive
CCCCOc1ccc(OCCCN2CCOCC2)cc1,Potency,[5],13.8 µM (active)
same,Potency,[2],inactive
CC(C)(Oc1ccc(Cl)cc1)C(=O)O,Potency,[1],inactive
same,Potency,[3],inactive
same,Potency,[4],inactive
CCCCC(=O)O[C@]1(C(=O)CO)CC[C@H]2[C@@H]3CCC4=CC(=O)CC[C@]4(C)[C@H]3[C@@H](O)C[C@@]21C,Potency,[1],inactive
same,Potency,[4],0.106 µM (active)
